From PubChem
Only some compounds are listed: those with a hit (about 18% of all), similar ones and a draw of the others.
TDP1 cell CPT – growth inhibition of DT40 Tdp1-/-;hTDP1 cells with camptothecin (screen for TDP1 inhibitors) | 420,000 tested, 12% active | Potency, µM (series often up to 46.2 µM), inactives show at the highest dose activity change, negative = growth inhibition, hits mostly inhibitors | chicken DT40 Tdp1-/-;hTDP1 cells + 20 nM CPT, ATP luminescence, 48 h; note: potency is the fitted concentration of half-maximal effect; nearly all actives have a fitted effect of over 55% in size
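Chicken DT40 Tdp1-/- cells complemented with human TDP1, 400 cells/well, exposed to compounds plus 20 nM camptothecin for at least 48 h at 37 C; viability read as ATP content by CellTiter-Glo luminescence.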
DT40 TDP1 no CPT – qHTS for Inhibitors of human tyrosyl-DNA phosphodiesterase 1 (TDP1): qHTS in cells in absence of CPT; DT40 Tdp1-/- hTDP1 cells, no CPT, ATP luminescence, 48 h; 420,000 tested, 15% active; Potency, µM (highest dose often 46.2 µM), without a hit: top-dose activity change, negative = growth inhibition, usual class: inhibitors; AID 686978, 2013; note: potency is the fitted concentration of half-maximal effect; nearly all actives have a fitted effect of over 55% in size
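No-CPT arm: Tdp1-/-;hTDP1 DT40 cells (400/well) plus compounds, incubated ≥48 hr at 37 °C. Readout CellTiter-Glo luminescence.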
Six1-Eya2 blk – inhibitors of human Six1/Eya2 interaction. Q15475+O00167. AlphaScreen GST-Six1/His-Eya2 binding, biochemical; active compounds read low. activity change, % (test concentration not listed). 360,000 tested, 0.56% active. AID 651725; in the data active = activity change below about -65%; inconclusive = mostly about -30% to -63%
Target sequence (O00167 whole entry, looked up): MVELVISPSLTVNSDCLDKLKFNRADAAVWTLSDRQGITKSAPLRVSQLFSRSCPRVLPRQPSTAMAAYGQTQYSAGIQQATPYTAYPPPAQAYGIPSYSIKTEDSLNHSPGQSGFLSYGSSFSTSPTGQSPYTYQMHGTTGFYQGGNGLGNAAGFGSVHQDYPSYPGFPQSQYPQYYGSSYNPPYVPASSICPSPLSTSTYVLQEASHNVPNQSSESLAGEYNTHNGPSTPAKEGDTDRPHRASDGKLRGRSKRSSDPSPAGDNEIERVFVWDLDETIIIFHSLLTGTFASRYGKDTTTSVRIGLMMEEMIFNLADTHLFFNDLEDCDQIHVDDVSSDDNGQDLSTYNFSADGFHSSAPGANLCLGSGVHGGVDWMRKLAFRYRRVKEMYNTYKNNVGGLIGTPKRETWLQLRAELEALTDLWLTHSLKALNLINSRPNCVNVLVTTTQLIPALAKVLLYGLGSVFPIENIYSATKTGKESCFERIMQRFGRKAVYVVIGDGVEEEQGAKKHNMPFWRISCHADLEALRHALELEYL
Target sequence (Q15475 whole entry, looked up): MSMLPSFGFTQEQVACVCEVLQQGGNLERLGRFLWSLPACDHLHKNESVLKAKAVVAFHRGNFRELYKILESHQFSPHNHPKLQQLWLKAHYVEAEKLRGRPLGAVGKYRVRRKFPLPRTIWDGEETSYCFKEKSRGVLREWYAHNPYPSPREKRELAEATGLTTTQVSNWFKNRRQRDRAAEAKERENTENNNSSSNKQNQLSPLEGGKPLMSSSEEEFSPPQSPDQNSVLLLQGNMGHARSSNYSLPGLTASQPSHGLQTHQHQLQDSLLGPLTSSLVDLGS
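Compounds are tested against tagged Six1 and Eya2 proteins bridged by glutathione donor and nickel acceptor beads; after a one-hour incubation at 37 °C without light, AlphaScreen emission is recorded.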
TDP1 block – blocks human tyrosyl-DNA phosphodiesterase 1; Q9NUW8; recombinant TDP1, AlphaScreen DNA substrate cleavage; Potency, µM (highest dose often 130 µM), for inactives: at the top dose activity change, negative = inhibition, hits mostly inhibitors; 350,000 tested, 0.28% active; AID 485290; note: potency is the fitted concentration of half-maximal effect; nearly all actives have a fitted effect of over 40% in size
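E. coli-derived human Tdp1, 1 nM final. Cpd preinc 15 min RT; substrate 15 nM final, 5 min RT; AS bead mix 10 ug/ml final, 10 min RT. Signal loss = tyrosine-FITC cleavage. No-enzyme wells = max signal.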
IL-1B inflam inh – inflammasome signaling inhibition, IL-1 beta readout; THP-1 LPS/ATP IL-1B secretion, AlphaLISA, 16 h; active compounds read low; activity change, % at 57.5 µM; 360,000 tested, 4.7% active; in the data active = activity change below about -50%; inconclusive = mostly about -30% to -49%
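Secreted IL-1B measured by AlphaLISA bead assay after 16 h compound exposure of THP-1 cells; compounds (final up to 57.5 uM) added 1 h before LPS (250 ng/mL) and ATP (1.25 mM) stimulation; lower signal means less secretion.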
CtBP-E1A inh – blocks the CtBP interaction with E1A | AlphaScreen GST-E1A/His-CtBP binding, 1536-well; active compounds read low | activity change, % (test concentration not listed) | 340,000 tested, 0.49% active; in the data active = activity change below about -65%; inconclusive = mostly about -30% to -63%
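Steps: dispense buffer (Tris pH 8.0, NaCl 300 mM, TCEP 1 mM, BSA, Tween 20); add 5X protein mix (GST-E1A, His-CtBP, 125 nM each); pin 23 nL compound; 2 h at 37 °C, dark; add 5X beads (50 ug/mL); 1 h; read.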
* marks the source's active call; other numbers are inactive results; ? = inconclusive; · = no result given. Unless noted, calls come from the whole dose curve; as a rule, active = well fitted curve in the direction sought with a large enough effect; inconclusive = small, poorly fitted or top-dose-only effect, or another doubt; inactive = no such curve, though single readings can be large; an effect the other way counts as inactive or inconclusive. % is set by controls: 0 for no effect and ±100 for the full control effect.

SMILES | TDP1 cell CPT | DT40 TDP1 no CPT | Six1-Eya2 blk | TDP1 block | IL-1B inflam inh | CtBP-E1A inh
COc1ccc(C=C(C(C)=O)C(C)=O)cc1OC | ? | ? | -2 | · | -26 | 3
COc1cc(OC)c(NC(=O)C(=O)CC(=O)c2ccc(C)cc2C)cc1Cl | 4.6µM* | 2.6µM* | -8 | 3% | -6 | ?
CCOc1ccc(C(=O)NC2CC(C)(C)NC(C)(C)C2)cc1 | 12% | 10% | -1 | · | -4 | -1
CN(c1ccc(S(=O)(=O)N2CCOCC2)cn1)C1CCCCC1 | -62% | 23µM* | 16 | 6% | 18 | 5
CCCCNc1c(-c2ccc(OC)c(Sc3ccc(OC)cc3)c2)nc2cnccn12 | ? | 23µM* | 1 | 6% | 55 | -1
O=C(NCc1ccccc1)C1C(c2ccc3c(c2)OCO3)=Nc2ccccc2N1C(=O)c1cccc2ccccc12 (stereo not drawn) | -9% | ? | -10 | · | -2 | -8
Cc1ccc(-n2nc3c(N4CCCC(C(=O)NCc5ccccc5C)C4)nnc(C)c3c2C)cc1 (stereo not drawn) | 15µM* | 15µM* | · | 6% | · | ·
CC(C)(O)C#Cc1ccc(C(=O)N2CCN(c3ccc([N+](=O)[O-])cc3)CC2)cc1 | ? | ? | -1 | 8% | -11 | 5
Cc1cnc(NC(=O)c2ccc(-c3ccc([N+](=O)[O-])cc3)o2)s1 | 0% | ? | -3 | 1% | 0 | ·
COc1ccc(CCN2C(=O)N(c3ccc(F)cc3)C(=O)C2CC(=O)Nc2ccc(F)c(F)c2)cc1 (stereo not drawn) | 12µM* | 21µM* | · | 1% | · | ·
CC(OC(=O)c1nn(C(C)C)c(=O)c2ccccc12)C(=O)Nc1ncc(Cl)cc1Cl (stereo not drawn) | ? | 18µM* | 7 | 0% | 0 | -4
N#Cc1c(=O)c2nc(NCc3ccccc3)ncc2n2ccccc12 | -3% | -10% | -66* | 5% | 0 | ?
CCC(C(=O)OCC(=O)c1c(N)n(CC(C)C)c(=O)n(C)c1=O)c1ccccc1 (stereo not drawn) | 21µM* | 23µM* | -1 | · | -12 | -1
CCOc1cc(/C=C2\SC(=O)N(c3ccc(O)cc3)C2=O)ccc1O | ? | ? | -6 | 6% | ? | -1
COc1ccc(Cl)cc1C(=O)NCC(c1ccc(N(C)C)cc1)N1CCCC1 (stereo not drawn) | ? | ? | · | 4% | · | ·
O=C(CSc1ccc(-c2ccc(Cl)cc2)nn1)NC1CCCC1 | -18% | -17% | 1 | 0% | 13 | -2
Cn1c(SCc2nc(-c3ccc(Cl)cc3)no2)nnc1-c1cccs1 | ? | 16µM* | 4 | -1% | ? | -8
COc1ccc(/C=C/c2ccc3ccccc3n2)cc1OC | ? | 13µM* | · | · | · | ·
CC(OC(=O)CCc1nc2ccccc2c(=O)[nH]1)C(=O)Nc1ncc(Cl)cc1Cl (stereo not drawn) | -21% | -5% | 12 | 0% | -77* | -19
CC(C)NC(=O)NC(=O)CSc1nncn1C | -1% | -2% | 0 | 2% | 3 | 46
CCCn1c(N)c(N2CCCCC2)c(=O)n(CC(=O)Nc2cccc(S(=O)(=O)N(C)C)c2)c1=O | -28% | 16% | -3 | 0% | -2 | 4
CCOC(=O)c1c(C)[nH]c(N=Nc2ccccc2)c1C | ? | 23µM* | ? | 12% | -3 | -29
Cc1ccnc2c([N+](=O)[O-])cccc12 | 22µM* | ? | · | · | · | ·
CCOC(=O)C1=NNC2(CC(=O)N(c3cccc(C)c3)C2=O)C1 (stereo not drawn) | -5% | ? | 2 | 1% | 38 | 7
COc1ccc(-c2oc(=O)c3cc(OC)c(OC)cc3c2/C=C/c2ccc(F)cc2)cc1 | -8% | ? | 7 | 1% | 5 | 12
